Measured values: PubChem BioAssay (EPA / NIEHS)
Active and inactive are the calls of the source. Rule for the calls: active = hit-call score of the fitted dose curve at least 0.9, where 1 is the maximum; inactive = score below 0.9.

Experiments:
[1] = read-out: Tumor necrosis factor receptor superfamily member 6 (Homo sapiens) (UniProt P25445); assay: LTEA_HepaRG_FAS: Life Technologies and Expression Analysis (LTEA) Assay for Fas cell surface death receptor (FAS) using HepaRG (AID 2283447); conditions: mRNA level, 48 h; actives raise or lower the signal
In short: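 Differentiated human HepaRG cells, pre-cultured 48 h, were exposed in duplicate for 48 h to 8-point half-log concentrations (top 100 uM, 0.5% DMSO) in serum-free induction medium; FAS mRNA measured by qRT-PCR, normalized to ACTB/GAPDH/POLR2A, bidirectional fit versus DMSO.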

[2] = read-out: Cyclin Dependent Kinase Inhibitor 1A (CDKN1A), CDKN1A (gene 1026); assay: LTEA_HepaRG_CDKN1A: Life Technologies and Expression Analysis (LTEA) Assay for Cyclin Dependent Kinase Inhibitor 1A (CDKN1A) using HepaRG (AID 2283450); conditions: mRNA level, 48 h; actives raise or lower the signal
In short: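 Read-out is CDKN1A mRNA by TaqMan qRT-PCR, normalized to three housekeeping genes and fitted in both directions against the DMSO baseline. Human HepaRG cells were treated 48 h with test chemicals up to 100 uM in half-log steps, 0.5% DMSO.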

[3] = read-out: Cyclin D1 (CCND1), CCND1 (gene 595); assay: LTEA_HepaRG_CCND1: Life Technologies and Expression Analysis (LTEA) Assay for Cyclin D1 (CCND1) using HepaRG (AID 2283451); conditions: mRNA level, 48 h; actives raise or lower the signal
In short: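 HepaRG plated 48 h, medium switched to serum-free induction medium, chemicals added in duplicate (top 100 uM, half-log steps, 0.5% DMSO) for 48 h, cells lysed, RNA measured by TaqMan qRT-PCR.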

[4] = read-out: catalase (CAT), CAT (gene 847); assay: LTEA_HepaRG_CAT: Life Technologies and Expression Analysis (LTEA) Assay for catalase (CAT) using HepaRG (AID 2283452); conditions: mRNA level, 48 h; actives raise or lower the signal
In short: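 Differentiated HepaRG cells in serum-free induction medium were dosed 48 h in duplicate, eight half-log concentrations from 100 uM in 0.5% DMSO. Transcript measured by TaqMan qRT-PCR, normalised to ACTB/GAPDH/POLR2A, fitted bidirectionally against DMSO.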

[5] = read-out: flavin-containing dimethylaniline monooxygenases 3 (FMO3), FMO3 (gene 2328); assay: LTEA_HepaRG_FMO3: Life Technologies and Expression Analysis (LTEA) Assay for flavin-containing dimethylaniline monooxygenases 3 (FMO3) using HepaRG (AID 2283453); conditions: mRNA level, 48 h; actives raise or lower the signal;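 for AC50: FMO3 transcript by TaqMan qRT-PCR normalized to ACTB GAPDH and POLR2A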
In short: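 FMO3 transcript quantified by TaqMan qRT-PCR against three housekeeping genes after 48 h chemical exposure of HepaRG cells. Eight-point half-log series, top 100 uM, 0.5% DMSO vehicle; phenobarbital 1mM induction control; up- or down-regulation fitted.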

[6] = read-out: Cytochrome P450 (CYP1A1), CYP1A1 (gene 1543); assay: LTEA_HepaRG_CYP1A1: Life Technologies and Expression Analysis (LTEA) Assay for Cytochrome P450 (CYP1A1) using HepaRG (AID 2283454); conditions: mRNA level, 48 h; actives raise or lower the signal
In short: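 HepaRG, 48 h post-plating switched to serum-free induction medium; 8-pt conc-response (top 100 uM, half-log, 0.5% DMSO), duplicates, 48 h. Lysis in RLT, TaqMan qRT-PCR for CYP1A1; gain or loss vs DMSO.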

[7] = read-out: CFLAR gene, CFLAR (gene 8837); assay: LTEA_HepaRG_CFLAR: Life Technologies and Expression Analysis (LTEA) Assay for CFLAR gene using HepaRG (AID 2283455); conditions: mRNA level, 48 h; actives raise or lower the signal
In short: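 Gain- or loss-of-signal changes in CFLAR transcript were fitted bidirectionally relative to 0.5% DMSO. Cells (HepaRG, duplicate wells) were dosed for 48 h across eight half-log concentrations topping at 100 uM; quantitation by TaqMan qRT-PCR.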

[8] = read-out: Forkhead box O1 (FOXO1), FOXO1 (gene 2308); assay: LTEA_HepaRG_FOXO1: Life Technologies and Expression Analysis (LTEA) Assay for Forkhead box O1 (FOXO1) using HepaRG (AID 2283456); conditions: mRNA level, 48 h; actives raise or lower the signal
In short: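 Using one lot of HepaRG hepatic cells kept in 0.5% DMSO, the team applied test chemicals in duplicate, half-log dilutions from 100 uM, for 48 h. Expression, normalised to ACTB/GAPDH/POLR2A, was compared with vehicle in either direction.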

[9] = CEETOX_H295R_TESTO: CeeTox H295R High-throughput Steroidogenesis Assay for Testosterone (TESTO) (AID 2283457); conditions: actives raise or lower the signal
In short: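 H295R, passage ≤10, 48 h dosing; media extracted with MTBE → HPLC-MS/MS for testosterone; 7-pt standard curve sets LLOQ/ULOQ; bidirectional fit vs DMSO; MTT viability same wells.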

[10] = read-out: growth arrest and DNA damage 45 (GADD45A), GADD45A (gene 1647); assay: LTEA_HepaRG_GADD45A: Life Technologies and Expression Analysis (LTEA) Assay for growth arrest and DNA damage 45 (GADD45A) using HepaRG (AID 2283458); conditions: mRNA level, 48 h; actives raise or lower the signal
In short: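 GADD45A expression was measured by TaqMan qRT-PCR against three housekeeping genes (ACTB, GAPDH, POLR2A) after 48 h treatment of HepaRG cells. Eight-point half-log series up to 100 uM in 0.5% DMSO, run in duplicate.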

[11] = read-out: ABC Transporter (ABCB1), ABCB1 (gene 5243); assay: LTEA_HepaRG_ABCB1: Life Technologies and Expression Analysis (LTEA) Assay for ABC Transporter (ABCB1) using HepaRG (AID 2283460); conditions: mRNA level, 48 h; actives raise or lower the signal
In short: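 Human liver HepaRG line treated 48 h with up to 100 uM compound (eight half-log points, 0.5% DMSO); ABCB1 mRNA change fitted bidirectionally against DMSO controls.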

[12] = read-out: growth arrest and DNA damage 45 (GADD45B), GADD45B (gene 4616); assay: LTEA_HepaRG_GADD45B: Life Technologies and Expression Analysis (LTEA) Assay for growth arrest and DNA damage 45 (GADD45B) using HepaRG (AID 2283461); conditions: mRNA level, 48 h; actives raise or lower the signal
In short: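 HepaRG, ~100,000 cells/well, 48 h plating; serum-free induction medium; cpd 100 uM top, half-log x8, 0.5% DMSO, duplicate, 48 h; lysis in RLT, RNA isolation, qRT-PCR; norm ACTB/GAPDH/POLR2A; bidirectional fit vs DMSO.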

[13] = read-out: ABC Transporter (ABCC3), ABCC3 (gene 8714); assay: LTEA_HepaRG_ABCC3: Life Technologies and Expression Analysis (LTEA) Assay for ABC Transporter (ABCC3) using HepaRG (AID 2283462); conditions: mRNA level, 48 h; actives raise or lower the signal
In short: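 Human HepaRG, 48 h dosing, 8-pt half-log series from 100 uM, 0.5% DMSO vehicle, duplicates. ABCC3 mRNA by TaqMan qRT-PCR, housekeeping-normalized; bidirectional curve fit vs DMSO.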

[14] = read-out: ABC Transporter (ABCC2), ABCC2 (gene 1244); assay: LTEA_HepaRG_ABCC2: Life Technologies and Expression Analysis (LTEA) Assay for ABC Transporter (ABCC2) using HepaRG (AID 2283464); conditions: mRNA level, 48 h; actives raise or lower the signal
In short: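 HepaRG, 48 h post-plating; serum-free induction medium; cpd 8-pt, 100 uM top, half-log, 0.5% DMSO, duplicate, 48 h. Readout: ABCC2 mRNA by qRT-PCR, norm. ACTB/GAPDH/POLR2A. Bidirectional fit vs DMSO baseline.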

[15] = read-out: Broad substrate specificity ATP-binding cassette transporter ABCG2 (Homo sapiens) (UniProt Q9UNQ0); assay: LTEA_HepaRG_ABCG2: Life Technologies and Expression Analysis (LTEA) Assay for ABC Transporter (ABCG2) using HepaRG (AID 2283465); conditions: mRNA level, 48 h; actives raise or lower the signal
In short: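 Gene expression of ABCG2 in HepaRG liver cells is quantified by qRT-PCR following 48 h exposure across an eight-point series topping at 100 uM. Values come from bidirectional fitting relative to DMSO vehicle.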

[16] = read-out: ATP-citrate lyase (ACLY), ACLY (gene 47); assay: LTEA_HepaRG_ACLY: Life Technologies and Expression Analysis (LTEA) Assay for ATP-citrate lyase (ACLY) using HepaRG (AID 2283466); conditions: mRNA level, 48 h; actives raise or lower the signal
In short: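 ACLY expression changes in human HepaRG liver cells are quantified by qRT-PCR after 48 h exposure to test chemicals (maximum 100 uM, half-log steps). Values are fitted in both directions relative to 0.5% DMSO vehicle.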

[17] = read-out: Cyclin D2 (CCND2), CCND2 (gene 894); assay: LTEA_HepaRG_CCND2: Life Technologies and Expression Analysis (LTEA) Assay for Cyclin D2 (CCND2) using HepaRG (AID 2283449); conditions: mRNA level, 48 h; actives raise or lower the signal;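 note: CCND2 transcript measured by TaqMan qRT-PCR and normalised to three housekeeping genes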
In short: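 In this HepaRG study, an eight-point concentration series (max 100 uM, 0.5% DMSO) is applied for 48 h. CCND2 mRNA change is derived by qRT-PCR normalised to ACTB, GAPDH and POLR2A.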

[18] = read-out: Forkhead box O3 (FOXO3), FOXO3 (gene 2309); assay: LTEA_HepaRG_FOXO3: Life Technologies and Expression Analysis (LTEA) Assay for Forkhead box O3 (FOXO3) using HepaRG (AID 2283459); conditions: mRNA level, 48 h; actives raise or lower the signal
In short: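 Gene-expression endpoint: FOXO3 transcript level by qRT-PCR in HepaRG cultures treated 48 h with chemicals up to 100 uM (half-log, 0.5% DMSO vehicle).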

Measured: AC50

Chain of Broad substrate specificity ATP-binding cassette transporter ABCG2 (Homo sapiens) (Q9UNQ0 whole entry, looked up): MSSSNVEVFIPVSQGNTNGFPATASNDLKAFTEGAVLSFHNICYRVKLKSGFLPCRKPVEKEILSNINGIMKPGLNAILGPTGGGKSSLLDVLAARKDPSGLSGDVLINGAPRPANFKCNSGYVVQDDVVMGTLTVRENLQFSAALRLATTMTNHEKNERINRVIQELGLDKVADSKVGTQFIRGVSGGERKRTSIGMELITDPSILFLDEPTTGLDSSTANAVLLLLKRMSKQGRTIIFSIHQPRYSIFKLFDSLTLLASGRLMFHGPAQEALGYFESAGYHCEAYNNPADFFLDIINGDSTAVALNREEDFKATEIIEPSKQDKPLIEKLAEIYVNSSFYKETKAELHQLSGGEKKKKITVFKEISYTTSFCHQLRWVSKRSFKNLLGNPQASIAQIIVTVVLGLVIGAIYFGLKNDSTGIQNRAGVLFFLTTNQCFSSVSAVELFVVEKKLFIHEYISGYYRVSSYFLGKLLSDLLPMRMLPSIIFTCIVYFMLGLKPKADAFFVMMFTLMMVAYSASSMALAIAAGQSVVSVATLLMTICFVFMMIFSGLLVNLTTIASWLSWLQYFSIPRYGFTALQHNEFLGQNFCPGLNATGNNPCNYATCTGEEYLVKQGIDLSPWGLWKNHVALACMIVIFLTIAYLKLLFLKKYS

CCNc1nc(NC(C)C)nc(SC)n1
inactive: [1] | [2] | [3] | [4] | [7] | [8] | [9] | [10] | [11] | [12] | [13] | [14] | [15] | [16]
active: [5] 50 µM | [6] 19.8 µM

CCSC(=O)N(CC)C1CCCCC1
inactive: [1] | [17] | [2] | [3] | [4] | [5] | [6] | [7] | [8] | [10] | [18] | [11] | [12] | [13] | [14] | [15] | [16]

CCOP(=S)(OCC)SCSC(C)(C)C
inactive: [1] | [17] | [2] | [3] | [4] | [5] | [6] | [7] | [8] | [10] | [18] | [11] | [12] | [13] | [14] | [15] | [16]

C[C@]12CCC(=O)C=C1CC[C@@H]1[C@@H]2CC[C@@]2(C)[C@H]1CC[C@]2(C)O
active: [2] 79.9 µM | [5] 66 µM | [10] 45.8 µM | [11] 5.73 µM | [15] 9.08 µM | [16] 45.8 µM
inactive: [1] | [17] | [3] | [4] | [6] | [7] | [8] | [18] | [12] | [13] | [14]
